From paper PMC9911399, “Two distinct binding modes provide the RNA-binding protein RbFox with extraordinary sequence specificity”
Changes are numbered by the printed parent chain; changes in the protein carry UniProt numbers. Over roughly 16,000 sequences, “ka relative to ugcaugu” has its median near 0.0091; the highest 2% begin near 0.032. Only a selection was taken, and the highest values are over-represented in it overall.

T1: RBFOX1 RRM (Homo sapiens, UniProt Q9NWB1 109-208)
T1 sequence: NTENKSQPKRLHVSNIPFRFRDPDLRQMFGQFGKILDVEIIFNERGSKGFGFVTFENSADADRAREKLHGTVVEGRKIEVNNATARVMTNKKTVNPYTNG

B1: CAACUAC (DNA:RNA)
RNA: GGGAGACCGGAAUUCAGAUUGUCCCAACUACUUAAAUCCCGUCGUAGCCACCA
DNA 1: CAATCTGAATTCCGGTCTCCC
DNA 2: TGGTGGCTACGACGGGATT
B2: UGACGCG (DNA:RNA)
RNA: B1 RNA with C25U, A26G, U29G, A30C, C31G
DNA 1: CAATCTGAATTCCGGTCTCCC
DNA 2: TGGTGGCTACGACGGGATT
B3: UACCGAU (DNA:RNA)
RNA: B1 RNA with C25U, A27C, U29G, C31U
DNA 1: CAATCTGAATTCCGGTCTCCC
DNA 2: TGGTGGCTACGACGGGATT
B4: GACGCUG (DNA:RNA)
RNA: B1 RNA with C25G, A27C, C28G, U29C, A30U, C31G
DNA 1: CAATCTGAATTCCGGTCTCCC
DNA 2: TGGTGGCTACGACGGGATT
B5: GGGAGUC (DNA:RNA)
RNA: B1 RNA with C25G, A26G, A27G, C28A, U29G, A30U
DNA 1: CAATCTGAATTCCGGTCTCCC
DNA 2: TGGTGGCTACGACGGGATT
B6: GUUAAUC (DNA:RNA)
RNA: B1 RNA with C25G, A26U, A27U, C28A, U29A, A30U
DNA 1: CAATCTGAATTCCGGTCTCCC
DNA 2: TGGTGGCTACGACGGGATT
B7: GGGAUCU (DNA:RNA)
RNA: B1 RNA with C25G, A26G, A27G, C28A, A30C, C31U
DNA 1: CAATCTGAATTCCGGTCTCCC
DNA 2: TGGTGGCTACGACGGGATT
B8: GGAGUCU (DNA:RNA)
RNA: B1 RNA with C25G, A26G, C28G, A30C, C31U
DNA 1: CAATCTGAATTCCGGTCTCCC
DNA 2: TGGTGGCTACGACGGGATT
B9: GGAUCUC (DNA:RNA)
RNA: B1 RNA with C25G, A26G, C28U, U29C, A30U
DNA 1: CAATCTGAATTCCGGTCTCCC
DNA 2: TGGTGGCTACGACGGGATT
B10: CGGAGUC (DNA:RNA)
RNA: B1 RNA with A26G, A27G, C28A, U29G, A30U
DNA 1: CAATCTGAATTCCGGTCTCCC
DNA 2: TGGTGGCTACGACGGGATT
B11: GCGGAUC (DNA:RNA)
RNA: B1 RNA with C25G, A26C, A27G, C28G, U29A, A30U
DNA 1: CAATCTGAATTCCGGTCTCCC
DNA 2: TGGTGGCTACGACGGGATT
B12: GGAUCUU (DNA:RNA)
RNA: B1 RNA with C25G, A26G, C28U, U29C, A30U, C31U
DNA 1: CAATCTGAATTCCGGTCTCCC
DNA 2: TGGTGGCTACGACGGGATT
B13: GGAGAUC (DNA:RNA)
RNA: B1 RNA with C25G, A26G, C28G, U29A, A30U
DNA 1: CAATCTGAATTCCGGTCTCCC
DNA 2: TGGTGGCTACGACGGGATT
B14: GGGAAUC (DNA:RNA)
RNA: B1 RNA with C25G, A26G, A27G, C28A, U29A, A30U
DNA 1: CAATCTGAATTCCGGTCTCCC
DNA 2: TGGTGGCTACGACGGGATT
B15: GGGGAUC (DNA:RNA)
RNA: B1 RNA with C25G, A26G, A27G, C28G, U29A, A30U
DNA 1: CAATCTGAATTCCGGTCTCCC
DNA 2: TGGTGGCTACGACGGGATT
B16: CGGAUCU (DNA:RNA)
RNA: B1 RNA with A26G, A27G, C28A, A30C, C31U
DNA 1: CAATCTGAATTCCGGTCTCCC
DNA 2: TGGTGGCTACGACGGGATT
B17: UAUUACU (DNA:RNA)
RNA: B1 RNA with C25U, A27U, C28U, U29A, A30C, C31U
DNA 1: CAATCTGAATTCCGGTCTCCC
DNA 2: TGGTGGCTACGACGGGATT
B18: AUAAGGU (DNA:RNA)
RNA: B1 RNA with C25A, A26U, C28A, U29G, A30G, C31U
DNA 1: CAATCTGAATTCCGGTCTCCC
DNA 2: TGGTGGCTACGACGGGATT
B19: CCGAAGU (DNA:RNA)
RNA: B1 RNA with A26C, A27G, C28A, U29A, A30G, C31U
DNA 1: CAATCTGAATTCCGGTCTCCC
DNA 2: TGGTGGCTACGACGGGATT
B20: AGGUAUU (DNA:RNA)
RNA: GGGAGACCGGAAUUCAGAUUGUCCAGGUAUUUUAAAUCCCGUCGUAGCCACCA
DNA 1: CAATCTGAATTCCGGTCTCCC
DNA 2: TGGTGGCTACGACGGGATT

target: T1, RBFOX1 RRM; assay: EMSA; HiTS-Eq, 1 nM pool, 10 min; buffer printed only for the single-RNA assays: 10 mM Tris pH 7.5, 150 mM NaCl, 3.4 mM EDTA, 0.001% NP-40, 30 C; conditions: tags: His6 N-terminal (pET28a); label: 5' 32P
In short: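 Purified RbFox RRM (wild type or mutant) was equilibrated for 10 min in 50 µL with 1 nM of a 5′-radiolabelled pool of RNA with 7 randomized nucleotides, its flanks annealed to DNA oligonucleotides, across increasing protein concentrations. Free RNA was separated by 8% native PAGE, excised, reverse-transcribed, PCR-barcoded and sequenced on an Illumina HiSeq 2500. Relative association constants came from read-count changes of each variant against the control reaction, normalised to the cognate motif.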

Binder	binding signal
B1	0.000393 KA relative to UGCAUGU
B2	0.0215 KA relative to UGCAUGU
B3	0.00545 KA relative to UGCAUGU
B4	0.0241 KA relative to UGCAUGU
B5	0.0339 KA relative to UGCAUGU
B6	0.00989 KA relative to UGCAUGU
B7	0.0381 KA relative to UGCAUGU
B8	0.0284 KA relative to UGCAUGU
B9	0.0209 KA relative to UGCAUGU
B10	0.0303 KA relative to UGCAUGU
B11	0.00958 KA relative to UGCAUGU
B12	0.0133 KA relative to UGCAUGU
B13	0.0208 KA relative to UGCAUGU
B14	0.0328 KA relative to UGCAUGU
B15	0.0348 KA relative to UGCAUGU
B16	0.0232 KA relative to UGCAUGU
B17	0.00399 KA relative to UGCAUGU
B18	0.00979 KA relative to UGCAUGU
B19	0.00878 KA relative to UGCAUGU
B20	0.0064 KA relative to UGCAUGU
